From the supplement of paper PMC13380429

Test system: Vero E6 infected with SARS-CoV-2
Assay: inhibition of SARS-CoV-2 cytopathic effect; higher = more antiviral protection, active = above 15
Settings: 48 h

Measured: inhibition of SARS-CoV-2 cytopathic effect

N#Cc1ccccc1OCC(O)CNCCNC(=O)Nc1ccccc1 (stereo not given)
inactive: 1 nM 0.6% | 8.33 nM 0.87% | 100 nM -0.54% | 833.33 nM 0.35% | 10000 nM -2.72%

CCCCS(=O)(=O)N[C@@H](Cc1ccc(OCCCCC2CCNCC2)cc1)C(=O)O [tirofiban]
inactive: 1 nM 1.63% | 8.33 nM 1.13% | 100 nM 0.55% | 833.33 nM 0.26% | 10000 nM 2.44%

Cc1coc2c1C(=O)C(=O)c1c-2ccc2c(C)cccc12 [tanshinone-I]
inactive: 1 nM 1.07% | 8.33 nM -0.7% | 100 nM 0.25% | 833.33 nM -2.81% | 10000 nM -1.34%

CCCN(CC1CC1)c1nc(C)nc(Nc2c(Cl)cc(Cl)cc2Cl)c1Cl
inactive: 1 nM 4.5% | 8.33 nM 2.92% | 100 nM 1.63% | 833.33 nM 0.09% | 10000 nM 1.2%

COc1cccc(OC)c1-c1ccc(C[C@H](NC(=O)c2c(Cl)cccc2Cl)C(=O)O)cc1
inactive: 1 nM 0.68% | 8.33 nM 2% | 100 nM 0.48% | 833.33 nM 1.89% | 10000 nM 1.23%

CCC[C@@]1(CCc2ccccc2)CC(O)=C([C@H](CC)c2cccc(NS(=O)(=O)c3ccc(C(F)(F)F)cn3)c2)C(=O)O1 [tipranavir]
inactive: 1 nM -0.16% | 8.33 nM 4.7% | 100 nM 1.56% | 833.33 nM 0.71% | 10000 nM 4.99%

OC[C@H]1O[C@@H](Oc2ccc(O)cc2)[C@H](O)[C@@H](O)[C@@H]1O [arbutin]
inactive: 1 nM -0.81% | 8.33 nM 0.67% | 100 nM 0.6% | 833.33 nM -2.34% | 10000 nM 0.83%

CCN(c1cc(C#CCN2CCOCC2)cc(C(=O)NCc2c(C)cc(C)[nH]c2=O)c1C)[C@H]1CC[C@H](N(C)CCOC)CC1
inactive: 1 nM -1.56% | 8.33 nM -1.99% | 100 nM 3.36% | 833.33 nM -2.9% | 10000 nM -5.69%

Nc1n[nH]c2nc3ccccc3nc12 [CDK1-5-inhibitor]
inactive: 1 nM 0.56% | 8.33 nM 0.41% | 100 nM 0.84% | 833.33 nM 0.94% | 10000 nM -3.33%

Cc1cc(C(=O)N2Cc3cnn(C)c3Nc3ccccc32)ccc1CNC(=O)N1CCC[C@H]1C(=S)N1CCCN(C)CC1
inactive: 1 nM -0.76% | 8.33 nM -1.38% | 100 nM -3.62% | 833.33 nM -1.74% | 10000 nM -2.86%

OCCN1C[C@H](O)[C@@H](O)[C@H](O)[C@H]1CO [miglitol]
active: 100 nM 52.1%
inactive: 1 nM -4.01% | 8.33 nM -3.41% | 833.33 nM -3.71% | 10000 nM -4.78%

Cc1cnc(Nc2ccc(OCCN3CCCC3)cc2)nc1Nc1cccc(S(=O)(=O)NC(C)(C)C)c1 [fedratinib]
inactive: 1 nM -3.17% | 8.33 nM 1.42% | 100 nM -0.42% | 833.33 nM -3.59% | 10000 nM -18.4%

CCC(C)(C)c1ccc(CC(C)CN2C[C@@H](C)O[C@@H](C)C2)cc1 (stereo not given in full) [amorolfine]
inactive: 1 nM 1.24% | 8.33 nM 0.11% | 100 nM 1.63% | 833.33 nM 3.07% | 10000 nM 1.19%

CN1C(=O)C(F)=C[C@]2(C)[C@H]3CC[C@]4(C)[C@@H](C(=O)NCc5nc6cccnc6[nH]5)CC[C@H]4[C@@H]3CC[C@@H]12
inactive: 1 nM 0.34% | 8.33 nM -0.43% | 100 nM -0.05% | 833.33 nM 2.35% | 10000 nM 1.08%

CCCCCCCCOc1ccccc1C(=O)Nc1ccc(C(=O)OCC[N+](C)(CC)CC)cc1 [otilonium]
inactive: 1 nM 2.76% | 8.33 nM -0.22% | 100 nM 1.35% | 833.33 nM 1.63% | 10000 nM 0.68%

O=C(Nc1ccc(S(=O)(=O)Nc2nccs2)cc1)C(c1ccccc1)c1ccccc1
inactive: 1 nM -0.78% | 8.33 nM 3.67% | 100 nM 2.47% | 833.33 nM 2.29% | 10000 nM -2.52%

CCCCCS(=O)(=O)CCCCCCCCCCn1c(-c2ccc(O)cc2)c(C)c2cc(O)ccc21
inactive: 1 nM 1.18% | 8.33 nM -2.92% | 100 nM -0.42% | 833.33 nM -1.6% | 10000 nM -5.93%

CCCN1CCC[C@@H]2Cc3n[nH]cc3C[C@H]21 [quinpirol-(-)]
inactive: 1 nM -2.17% | 8.33 nM 2.95% | 100 nM 0.48% | 833.33 nM -2.24% | 10000 nM -0.87%

COc1ccc2[nH]c3c(-c4cccc5ccccc45)nccc3c2c1
inactive: 1 nM -2.63% | 8.33 nM 0.26% | 100 nM -0.2% | 833.33 nM -4.62% | 10000 nM -2.93%

CCS(=O)(=O)N1CCC[C@@H]2CN3CCc4cc(OC)ccc4[C@@H]3C[C@@H]21
inactive: 1 nM -0.74% | 8.33 nM 1.49% | 100 nM 0.02% | 833.33 nM 5.17% | 10000 nM -0.18%

CCN(c1ccccc1)c1cc(=NC)n(C)c(C)n1
inactive: 1 nM -6.18% | 8.33 nM -5.43% | 100 nM -5.42% | 833.33 nM -2.51% | 10000 nM -0.53%

C[C@]12CCC(=O)C[C@@H]1CC[C@@H]1[C@@H]2CC[C@]2(C)C=CC[C@@H]12 [androstenone]
inactive: 1 nM -0.13% | 8.33 nM -0.62% | 100 nM -1.17% | 833.33 nM 0.87% | 10000 nM -0.03%

O=C1Nc2ccc(Cl)cc2[C@@](C#CC2CC2)(C(F)(F)F)O1 [efavirenz]
inactive: 1 nM -5.64% | 8.33 nM -1.07% | 100 nM 0% | 833.33 nM -0.49% | 10000 nM -1.92%

CCCc1nn(C)c2c(=O)[nH]c(-c3cc(S(=O)(=O)N4CCN(C)CC4)ccc3OCC)nc12 [sildenafil]
inactive: 1 nM 2.67% | 8.33 nM 2.01% | 100 nM 0.47% | 833.33 nM 2.04% | 10000 nM -2.29%

N#C/C(=C\c1ccc(O)c(O)c1)C(N)=O [tyrphostin-AG-99]
inactive: 1 nM 3.54% | 8.33 nM 0.59% | 100 nM -0.43% | 833.33 nM 3.25% | 10000 nM 0.46%

COc1ccc2[nH]c([S+]([O-])Cc3ncc(C)c(OC)c3C)nc2c1 (stereo not given) [omeprazole]
inactive: 1 nM 0.48% | 8.33 nM 2.24% | 100 nM 1.08% | 833.33 nM 3.07% | 10000 nM 1.79%

COc1ccc2c(Oc3ccc(NC(=O)c4c(C)n(CC(C)(C)O)n(-c5ccccc5)c4=O)nc3)ccnc2c1
inactive: 1 nM 2.46% | 8.33 nM 1.91% | 100 nM -0.28% | 833.33 nM -1.35% | 10000 nM -0.65%

CCC[C@H](Nc1nc(-c2ccc(NC(=O)NCC)c(OC)c2)ncc1C)c1cccnc1
inactive: 1 nM 0.07% | 8.33 nM -1.4% | 100 nM -1.33% | 833.33 nM -0.69% | 10000 nM -2.7%

O=C(Nc1cccnc1)N1CCC(Cc2cccc(Oc3ccc(C(F)(F)F)cn3)c2)CC1
inactive: 1 nM 0.55% | 8.33 nM -2.38% | 100 nM -1.02% | 833.33 nM 3.15% | 10000 nM -28.6%

CC(=O)NS(=O)(=O)c1ccc(NC(=O)c2ccccc2C(=O)O)cc1 [phthalylsulfacetamide]
inactive: 1 nM -0.71% | 8.33 nM -1.43% | 100 nM -0.27% | 833.33 nM 0.53% | 10000 nM -0.38%

c1ccc(CNCc2ccc(CN3CCCNCCNCCCNCC3)cc2)nc1
inactive: 1 nM 0.27% | 8.33 nM 1.15% | 100 nM 3.41% | 833.33 nM 1.72% | 10000 nM 2.99%

CC(=O)NCCCS(=O)(=O)O [acamprosate]
inactive: 1 nM -2.95% | 8.33 nM 1.47% | 100 nM -2.01% | 833.33 nM -3.15% | 10000 nM -1.78%

COc1cc(C[C@H](C)[C@H](C)Cc2ccc3c(c2)OCO3)ccc1O [macelignan]
inactive: 1 nM 0.71% | 8.33 nM -0.62% | 100 nM 0.01% | 833.33 nM 2.57% | 10000 nM 1.91%

CN1CCC(=C2c3ccccc3C=Cc3ccccc32)CC1 [cyproheptadine]
inactive: 1 nM 1.35% | 8.33 nM -0.26% | 100 nM -1.02% | 833.33 nM -0.75% | 10000 nM -4.89%

O=C(Nc1cnc(Cl)nc1)c1ccc(F)c(F)c1
inactive: 1 nM 1.95% | 8.33 nM 1.13% | 100 nM 2.59% | 833.33 nM -0.85% | 10000 nM 0.14%

CCn1cc(C(=O)O)c(=O)c2cnc(N3CCCC3)nc21 [piromidic-acid]
inactive: 1 nM -0.85% | 8.33 nM 1.01% | 100 nM 0.19% | 833.33 nM -0.21% | 10000 nM -1.75%

Cc1c(CC(C)(C)C(=O)O)n(Cc2ccc(Cl)cc2)c2ccc(F)cc12
inactive: 1 nM 3.46% | 8.33 nM 2.25% | 100 nM 4.56% | 833.33 nM 3.57% | 10000 nM 1.6%

COc1cc(/C=C/C(=O)N2CCN(CC(=O)N3CCCC3)CC2)cc(OC)c1OC [cinepazide]
inactive: 1 nM 5.93% | 8.33 nM 5.29% | 100 nM 8.11% | 833.33 nM -1.14% | 10000 nM 0.17%

O=C(CSc1nc2c(c(=O)n1-c1ccccc1)SCC2)Nc1ccc(-c2ccccc2)cn1
inactive: 1 nM 2.66% | 8.33 nM -2.46% | 100 nM 3.88% | 833.33 nM 1.2% | 10000 nM -2.73%

OC(c1ccc(-c2ccc(CN3CCN(Cc4ccncc4)CC3)cc2)c(F)c1)(C(F)(F)F)C(F)(F)F
inactive: 1 nM -1.89% | 8.33 nM 0.74% | 100 nM -2.07% | 833.33 nM -1.4% | 10000 nM -1.46%
